Results as given in the supplement of paper PMC4723716.
± gives the uncertainty stated by the source. In all, about 9,900 compounds were measured (“viability index relative to DMSO control”: median about 1, lowest 2% from about 0.85 on). The sample holds the lowest values, similar compounds and a random draw of the others, so the mix is not that of the screen.

Tested on: Plasmodium falciparum NF54 stage V gametocytes
Assay: viability index relative to DMSO control (fraction); higher = less gametocyte killing
Conditions: 2.5 µM, incubation time: 72 h
Method in brief: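 Stage V gametocytes of P. falciparum NF54 were held in serum-free screening medium at 0.75% gametocytemia and 1.25% hematocrit, 10 µl per well of a 1,536-well plate, and exposed to compound at 2.5 µM for 72 hr at 37°C under low oxygen. A 3 µl mix of 2.5 µM MitoTracker Red CMXRos with 0.13% saponin was then added for one to two hours, after which one field per well was imaged and red particles of 20–70 µm2 were counted. The viability index equals this count divided by the plate mean from wells given solvent alone.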

[1] = library set: Broad Institute DOS
[2] = library set: Broad Institute Blood Stage

CNC(=O)C[C@@H]1CC[C@@H]2[C@H](COC[C@@H](O)CN2Cc2ccccc2F)O1
viability index [1]: 1.08 ± 0.086

CN1C[C@H]2[C@@H](c3ccccc31)[C@H](CO)N2Cc1ccccc1Cl
viability index [1]: 1.03 ± 0.064

OC[C@@H]1[C@H](c2ccc(-c3ccc(F)cc3)cc2)[C@H](CNC2CCCC2)N1CCC(F)(F)F
viability index [1]: 0.837 ± 0.1

COc1cccc(-c2cccc(-c3nc(C(=O)NCc4ccc(Oc5ccccc5)cc4)cc4c3[C@@H](CCO)N(S(=O)C(C)(C)C)C4)c2)c1 (stereo partly drawn)
viability index [2]: 0.799 ± 0.032

CCC(=O)N1CC2(C1)[C@@H](c1ccc(-c3cccc(C)c3)cc1)[C@@H](CO)N2S(C)(=O)=O
viability index [1]: 1.057 ± 0.0069

O=C(c1ccccc1F)N1CC(=O)N2[C@H](CO)[C@H](c3ccc(-c4cccnc4)cc3)[C@H]2C1
viability index [2]: 0.742 ± 0.068

Cc1cccc(S(=O)(=O)N2CC[C@@H]3[C@H](CO)Nc4ccc(-c5ccccc5F)cc4[C@@H]32)c1
viability index [1]: 1.06 ± 0.03

C[C@H](CO)N1C[C@H](C)[C@H](CN(C)S(=O)(=O)c2ccc(C(F)(F)F)cc2)OCc2ccccc2-c2c(n(C)c3ccccc23)C1=O
viability index [2]: 0.693 ± 0.051

C[C@@H]1CCCCO[C@@H](CN(C)C(=O)C2CCCCC2)[C@@H](C)CN([C@@H](C)CO)C(=O)c2cc(NS(=O)(=O)c3ccccc3)ccc2O1
viability index [1]: 1.08 ± 0.023

C[C@H](CO)N1C[C@H](C)[C@@H](CN(C)Cc2ccc(Oc3ccccc3)cc2)OCc2ccccc2-c2ccccc2C1=O
viability index [1]: 0.801 ± 0.016

OC[C@@H]1[C@H](c2ccc(-c3cccnc3)cc2)[C@H]2CN(Cc3ccccn3)CCCCN12
viability index [1]: 0.979 ± 0.024

COc1ccc(NC(=O)Nc2cccc3c2O[C@@H](CN(C)Cc2ccc(C(=O)O)cc2)[C@@H](C)CN([C@@H](C)CO)C3=O)cc1
viability index [1]: 0.95 ± 0.17

CN1[C@@H]2CN(C(=O)C3CCCCC3)c3ccccc3[C@@H]2[C@@H]1CO
viability index [1]: 1.06 ± 0.063

C[C@@H]1CN([C@H](C)CO)C(=O)c2cccc(NS(C)(=O)=O)c2O[C@@H]1CN(C)Cc1ccc(-c2ccccc2)cc1
viability index [1]: 1.02 ± 0.028

C/C=C/c1ccc([C@@H]2[C@H](CO)N3CCCCN(S(=O)(=O)c4ccc(OC)cc4)C[C@@H]23)cc1
viability index [1]: 1.03 ± 0.014

CNC[C@H]1Oc2ccc(NS(=O)(=O)c3ccc(OC)cc3)cc2C(=O)N([C@H](C)CO)C[C@H]1C
viability index [1]: 1.01 ± 0.079

CC(=O)N1[C@H](CO)[C@@H](c2ccccc2)C12CN(Cc1ccc(Cl)cc1)C2
viability index [1]: 1.06 ± 0.056

C[C@@H]1CN([C@H](C)CO)C(=O)c2ccccc2-c2ccccc2CO[C@@H]1CN(C)Cc1ccccc1C(F)(F)F
viability index [1]: 0.806 ± 0.11

Cc1noc(C)c1NC(=O)N(C)C[C@H]1Oc2ccc(NC(=O)Cc3cn(C)c4ccccc34)cc2CC(=O)N([C@H](C)CO)C[C@@H]1C
viability index [1]: 1.04 ± 0.045

COc1ccc2c3c([nH]c2c1)[C@@H](CO)N(C[C@]31CCN(CC1)C(=O)Nc1ccc(F)cc1F)C(C)=O
viability index [1]: 1.07 ± 0.056

O=C(c1ccccn1)N1CC2(C1)[C@@H](c1ccccc1)[C@@H](CO)N2C(=O)C1CCCCC1
viability index [1]: 1.041 ± 0.0089

OC[C@H]1[C@@H](c2ccc(C3=CCCC3)cc2)[C@@H]2CN(Cc3ccncc3)CCCCN12
viability index [1]: 0.845 ± 0.14

C[C@@H]1CN([C@@H](C)CO)C(=O)c2cc(NC(=O)Nc3ccccc3)ccc2O[C@H]1CN(C)Cc1ccccc1
viability index [1]: 0.979 ± 0.015

O=C(c1ccccc1F)N1CC(=O)N2[C@H](C1)[C@@H](c1ccc(-c3cccnc3)cc1)[C@@H]2CO
viability index [2]: 0.866 ± 0.049

O=C(c1cccc(F)c1)N1CC(=O)N2[C@H](CO)[C@H](c3ccc(-c4cccnc4)cc3)[C@H]2C1
viability index [2]: 0.771 ± 0.058

Cc1noc(C)c1S(=O)(=O)N(C)C[C@@H]1OCc2cn(nn2)CCCC(=O)N([C@@H](C)CO)C[C@H]1C
viability index [1]: 1.03 ± 0.014

N#Cc1ccc(-c2ccc([C@@H]3[C@@H]4CN(S(=O)(=O)Cc5ccccc5)C[C@H]3N4)cc2)cc1
viability index [1]: 0.976 ± 0.037

O=C(C1CC1)N1C[C@@H]2N[C@H](C1)[C@@H]2c1ccc(-c2ccccc2F)cc1
viability index [2]: 0.988 ± 0.046

C[C@H](CO)N1C[C@H](C)[C@@H](CN(C)S(=O)(=O)c2cn(C)cn2)Oc2cc(C#Cc3cccc(F)c3)ccc2S1(=O)=O
viability index [1]: 1.05 ± 0.09

CC(C)CC#Cc1ccc([C@@H]2[C@@H](CO)N3CCCCN(C(=O)Nc4ccccc4)C[C@H]23)cc1
viability index [1]: 0.844 ± 0.032

O=C(Nc1ccccc1)N1CC(=O)N2[C@H](CO)[C@H](c3ccc(C#CC4CCCCC4)cc3)[C@@H]2C1
viability index [1]: 0.96 ± 0.031

CO[C@@H]1CN(C)C(=O)c2ccc(NS(C)(=O)=O)cc2OC[C@@H](C)N(C(=O)CN(C)C)C[C@H]1C
viability index [1]: 0.977 ± 0.055

CCCN(C)C[C@H]1Oc2cc(/C=C/c3ccccc3)ccc2S(=O)(=O)N([C@H](C)CO)C[C@H]1C
viability index [1]: 1.05 ± 0.026

O=C(Nc1ccccc1)N1C[C@@H]2N[C@H](C1)[C@@H]2c1ccc(-c2ccccc2F)cc1
viability index [1]: 1.03 ± 0.08

COc1ccc2c3c([C@H](CO)N(C[C@]33CN(C3)S(=O)(=O)c3cn(C)cn3)C(=O)Nc3ccc(F)cc3)n(C)c2c1
viability index [1]: 1.114 ± 0.0043

COc1ccc2c3c([C@@H](CO)N(C[C@]33CCN(CC4CCCC4)CC3)C(=O)C3CCC3)n(C)c2c1
viability index [1]: 1.1 ± 0.042

Cc1noc(C)c1S(=O)(=O)Nc1ccc2c(c1)CC(=O)N([C@@H](C)CO)C[C@H](C)[C@H](CN(C)Cc1ccc(Oc3ccccc3)cc1)O2
viability index [1]: 0.923 ± 0.045

C[C@H](CO)N1C[C@H](C)[C@H](CN(C)S(=O)(=O)c2ccc(F)cc2)OCc2ccccc2-c2c(n(C)c3ccccc23)C1=O
viability index [2]: 0.942 ± 0.045

Cc1noc(C)c1NC(=O)Nc1ccc2c(c1)C(=O)N([C@@H](C)CO)C[C@@H](C)[C@@H](CN(C)Cc1ccc3c(c1)OCO3)OCCCC[C@@H](C)O2
viability index [1]: 1.15 ± 0.058

COc1ccc2c3c([C@@H](CO)N(Cc4nccs4)C[C@]33CCN(CC3)C(=O)CN(C)C)n(C)c2c1
viability index [1]: 0.905 ± 0.039

COc1cccc(S(=O)(=O)N2CCCCN3[C@H](CO)[C@@H](c4ccc(C#CCC(C)C)cc4)[C@@H]3C2)c1
viability index [1]: 0.941 ± 0.042

N#C[C@@H]1[C@H](c2ccccc2-c2cccc(F)c2)[C@@H](CO)N1C(=O)c1cccnc1
viability index [1]: 1.09 ± 0.063

CCCNC(=O)N1CC(=O)N2[C@H](CO)[C@H](c3ccc(C#Cc4cccc(OC)c4)cc3)[C@@H]2C1
viability index [1]: 1.02 ± 0.062

COc1ccc2c3c([C@H](CO)N(Cc4ccccc4Cl)C[C@]33CCN(CC3)C(=O)CC3CC3)n(C)c2c1
viability index [1]: 0.922 ± 0.014

OC[C@H]1[C@@H](c2ccc(-c3ccc(F)cc3)cc2)[C@@H]2CN(CCC(F)(F)F)CCCCN12
viability index [2]: 0.959 ± 0.057

N#C[C@@H]1N[C@H](CO)[C@H]1c1ccc(-c2cccc(F)c2)cc1
viability index [1]: 1.18 ± 0.088

CO[C@@H]1CN(C)C(=O)c2cc(NC(=O)Nc3cc(F)ccc3F)ccc2OC[C@@H](C)NC[C@H]1C
viability index [1]: 1.105 ± 0.0072

C[C@H](CO)N1C[C@H](C)[C@H](CN(C)S(=O)(=O)c2ccc(C#N)cc2)OCc2ccccc2-c2c(n(C)c3ccccc23)C1=O
viability index [2]: 1.01 ± 0.03

COc1ccccc1S(=O)(=O)N(C)C[C@@H]1Oc2cc(/C=C/c3ccccc3)ccc2S(=O)(=O)N([C@H](C)CO)C[C@H]1C
viability index [2]: 0.808 ± 0.032
